These results are taken from PubChem BioAssay (NCI).

SMILES strings stand for the structures. About 83,000 compounds went through this panel and 20% of them were active in at least one assay; those are over-represented in the sample as a whole.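 Single-dose data. Exposure time 48 hours. Values below 10 considered active.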 A number with no mark means an inactive call. Active and inactive are the calls of the source.

In the experiment the test system is M14 melanoma. The experiment in a line: NCI-60 one-dose screen, 48 h (100 = growth as untreated, 0 = no growth, -100 = all killed). The settings on record: 10 µM unless noted. The protocol:
Growth inhibition of the M14 human tumor cell line is measured as a screen for anti-cancer activity. Cells are grown in 96 well plates and exposed to the test compound for 48 hours. Compounds are tested at a single concentration, which is 10^-5 M for most compounds. The reported endpoint is percent growth (GI% or GIPRCNT), where numbers from 0 - 100% represent growth inhibition, and numbers from -100% - 0 represent cell death. For example, a value of 40 represents 60% growth inhibition. A value of 0 means no net growth occurred over the course of the experiment. A value of -40 indicates 40% of cells at the beginning of the experiment died by the end of the experiment. A value of -100 means all cells are dead at the end of the experiment.
NCI-60 Human Tumor Cell Lines Screen was performed using the standard one-dose NCI protocol, which is described in more detail at https://dtp.cancer.gov/discovery_development/nci-60/default.htm.
Compounds with GIPRCNT values below 10 were considered active. Activity score was based on GIPRCNT using the following formula: […]
Score is 0 for GIPRCNT values of 100 or above, 50 for GIPRCNT values of 0, and 100 for GIPRCNT values of -100.
Take `COc1ccccc1CNCCCN1C(=O)c2ccc3c4c(ccc(c24)C1=O)C(=O)N(CCCNCc1ccccc1OC)C3=O`: the growth is -61.9% (active).

Consider `CN1NC(c2ccccc2)NN(C)C1=O`, for which the growth is 108%.

In the case of `CC1CCCCC[N+]12CCCC2` (stereo not given), the growth is 102%.

For `COc1ccc(/C=C2\SC(=O)N(Cc3cc(=O)oc4ccc(OC)cc34)C2=O)cc1`, the growth is 92.7%.

In the case of `CC(=O)N1CCN(CCNC(=O)n2cc(-c3ccncc3)c(-c3ccc(O)c(Cl)c3)n2)CC1`, the growth was 70.2%.

As for `CC1=NN(c2cccc(Cl)c2)C(=O)/C1=C\c1cn(-c2nc(N3CCOCC3)nc(N3CCOCC3)n2)c2ccccc12`, the growth was 103%.

Consider `N=C(N)c1ccc(-c2ccc(-c3ccc(Cl)cc3)s2)s1`, for which the growth was -72.7% (active).

As to `Oc1ccc(Br)cc1/C=N/NC(=S)NC12CC3CC(CC(C3)C1)C2`, the growth was 20.6%.

Turning to `COC(=O)/C=C1/CCCCC1(C)C(=O)OC` (stereo not given), the growth is 101%.

Consider `O=C1OC(c2ccc(-c3ccccc3)cc2)=C/C1=C/c1c2ccccc2cc2ccccc12`, for which the growth was 108%.

Consider `COc1cc(C(=O)Nc2ccc(N(C)C)cc2)cc(OC)c1OC`, for which the growth is 89.8%.

Turning to `NC(N)=N/N=C/c1cccc(Br)c1`, the growth is 92.8%.

For `COc1ccc(C(=O)NCCNc2nccc(-c3c(-c4ccc(F)cc4)nc4sccn34)n2)cc1`, the growth was 55.6%.

As to `COc1ccc(CNCCCN2C(=O)c3ccc4c5c(ccc(c35)C2=O)C(=O)N(CCCNCc2ccc(OC)c(OC)c2OC)C4=O)c(OC)c1OC`, the growth was -60.6% (active).

For the compound `CN(CCC#N)c1ccc(/C=C(\C#N)c2cccc(C(F)(F)F)c2)cc1`, the growth is 55.9%.

Take `CCCCCCNC(=O)Oc1ccc(/C(=C(/C)Cc2ccc(OC)cc2)c2ccc(OCCN3CCCCC3)cc2)cc1`: the growth is 84.6%.

Consider `N=C(N)N=Nc1ccc(NN=C(N)N)c2ccccc12`, for which the growth was 75.9%.

In the case of `C/C=C(/C)C(=O)OC1C=C(CO)C(=O)C(OC(=O)C(C)(O)C(C)Cl)C1C(C)C` (stereo not given), the growth was -56.4% (active).

On to `O=S(=O)(O)CCI`, for which the growth was 99%.

`O=C1Nc2ccccc2/C1=C/c1cn(CC(O)Cn2cc(/C=C3\C(=O)Nc4ccccc43)c3ccccc32)c2ccccc12` (stereo not given): the growth is -81.4% (active).

In the case of `COc1cc(OC)cc(-c2ccc(-c3ccc(C(=N)N)cc3)s2)c1`, the growth is -90.5% (active).

For `COc1ccc(C2=C/C(=C\c3ccc(Cl)cc3)C(=O)NN2C(=S)NN)cc1`, the growth is 99.5%.

Consider `CCC(CCCN1C(=O)c2ccccc2C1=O)Nc1cc(OC)cc2cccnc12` (stereo not given), for which the growth was -100% (active).

With `COc1cc2c(cc1OC)C(Cc1cc(OC)c(OC)cc1[N+](=O)[O-])=NCC2`, the growth was 60.1%.

For `COc1ccc2c(c1)cn1c3ccc(O)cc3[nH]c(=O)c21`, the growth was 14.7%.

Consider `N=c1c2c(=O)n3c(nc2nc2sc4ccc(Cl)cc4n12)-c1ccccc1Sc1ccccc1-3`, for which the growth is 21.6%.

Consider `CCCCN(CCCC)CCCNc1c2c(nc3ccc(Cl)cc13)CCCC2`, for which the growth was 98%.

As to `COc1ccc(OC)c(Cn2cc3c(c2-c2ccccc2)CCc2cnoc2-3)c1`, the growth was 50.7%.

On to `COc1ccc(Cn2cc3c(c2-c2ccccc2)CCc2cnoc2-3)cc1N`, for which the growth is 18.2%.

As for `O=C(/C=C1\C(=O)N(Cc2ccc([N+](=O)[O-])cc2)c2ccccc21)c1ccc(OCCN2CCCCC2)cc1`, the growth is -59.4% (active).

In the case of `CC(=O)OC1/C=C\CC/C=C\C1` (stereo not given), the growth was 104%.

Consider `COc1cccc2c1n([O-])c1cccc(OC)c1[n+]2=O`, for which the growth is 96%.

Regarding `CC1(C)NCCC[C@]2(C)[C@H]3CC=C4[C@@H]5C[C@](C)(COC(=O)c6ccccc6C(=O)O)CC[C@]5(C)CC[C@@]4(C)[C@]3(C)CC[C@@H]12`, the growth is 69.3%.

As to `OCC(O)C(O)CC1SCCS1` (stereo not given), the growth is 97.9%.

With `CC(=O)Oc1cc2ccccc2cc1C(C)C`, the growth is 106%.

`COc1cccc(CNC(=O)c2cccc(C3CC(=O)c4c(cc(OC)c(OC)c4OC)O3)c2)c1` (stereo not given): the growth is 41%.

With `C[n+]1c2ccccc2c(Nc2ccc(NS(=O)(=O)CCCCN=C(N)N)cc2)c2ccc(N)cc21`, the growth is 53.2%.

As to `CCCCCCCCc1ccc(CCC(N)(CO)CO)cc1`, the growth was 50%.

Take `CC(O)c1cc[cH-]c1.[Fe+2].c1cc[cH-]c1` (stereo not given): the growth is 95.6%.

For `COc1cc2c(c3c1c(=O)c1cccc(F)c1n3C)C=CC(C)(C)O2`, the growth was 101%.
